Compound activity as filed in PubChem BioAssay.
Shown are actives, neighbours in structure and some others; about 19% of the full set was active somewhere.
HT1080 IDH1KD tx – qHTS for induction of synthetic lethality in tumor cells producing 2HG: qHTS for the HT-1080-IDH1KD cell line. HT-1080 IDH1 knockdown viability, ATP luminescence, 48 h. Potency, µM (top dose mostly 46.1 µM), without a hit: at the highest dose activity, negative = toxicity, usual class: cytotoxic. 360,000 tested, 2% active. AID 686971, 2013;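 also: 0% = DMSO wells and -100% = cell-free medium wells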
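HT-1080-IDH1KD cells (IDH1 knocked down), 750/well in RPMI with 5% FBS, treated with compound 48 h at 37 degrees C. Viability by CellTiter-Glo luminescence, normalised to DMSO and no-cell wells; concentration-response curves classed.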
KB-V1 cytotox – qHTS assay for MDR1-selective chemotherapeutics: Primary screen using the drug-selected MDR subline cells KB-V1 | KB-V1 MDR cells viability, CellTiter-Glo, 72 h | Potency, µM (highest dose often 46.1 µM), actives largely listed as cytotoxic | 400,000 tested, 3.4% active | AID 1347076, 2019; also: nearly all actives have a fitted effect of over 60% in size
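In this primary screen, KB-V1 cells overexpressing P-gp are incubated with library compounds (lowest to highest concentration) for 72 h at 37 degrees C before a luminescent ATP viability read.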
HT1080NT lethal – qHTS for induction of synthetic lethality in tumor cells producing 2HG: qHTS for the HT-1080-NT fibrosarcoma cell line; HT-1080-NT fibrosarcoma viability, CellTiter-Glo ATP luminescence, 48 h; Potency, µM (titrated, usually from 46.1 µM), without a hit: top-dose activity, negative = less viability, usual class: cytotoxic; 360,000 tested, 1.6% active;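 also: NT is the 2HG producing partner of a matched IDH1 knockdown line; 0% = DMSO-treated cells and -100% = media-only wells without cells; nearly all actives have a fitted effect of over 55% in size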
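Luminescent CellTiter-Glo readout after 48 hours of compound exposure at 37 degrees C defined viability of HT-1080-NT cells. Activity was normalized to DMSO wells and cell-free media wells; concentration-response curves were fitted and assigned curve classes.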
KB-3-1 tox – qHTS assay for MDR1-selective chemotherapeutics: Primary screen using the parental adenocarcinoma cell KB-3-1. KB-3-1 viability, CellTiter-Glo ATP luminescence, 72 h. 400,000 tested, 1.4% active. Potency, µM (top dose mostly 46.1 µM), usual class: cytotoxic. AID 1347075, 2019; also: nearly all actives have a fitted effect of over 60% in size
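KB-3-1 cells, DMEM (no phenol red) + 10% FBS; compound by pin transfer, 72 h, 37 °C. Readout: CellTiter-Glo luminescence after 10 min. Data normalized, curve-fitted.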
DT40 TDP1 CPT – qHTS for Inhibitors of human tyrosyl-DNA phosphodiesterase 1 (TDP1): qHTS in cells in presence of CPT; Potency, µM (highest dose often 46.2 µM), without a hit: at the top dose activity change, negative = growth inhibition, usual class: inhibitors; 420,000 tested, 12% active; chicken DT40 Tdp1-/-;hTDP1 cells + 20 nM CPT, ATP luminescence, 48 h; also: nearly all actives have a fitted effect of over 55% in size
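Cell growth measured by CellTiter-Glo luminescence after a minimum 48 h, 37 C compound exposure with 20 nM CPT in Tdp1-knockout DT40 cells stably expressing hTDP1, seeded 400/well; qHTS titration format.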
DT40 TDP1 no CPT – qHTS for Inhibitors of human tyrosyl-DNA phosphodiesterase 1 (TDP1): qHTS in cells in absence of CPT; Potency, µM (doses to about 46.2 µM), for inactives: at the top dose activity change, negative = growth inhibition, actives largely listed as inhibitors; 420,000 tested, 15% active; DT40 Tdp1-/- hTDP1 cells, no CPT, ATP luminescence, 48 h; AID 686978, 2013; also: nearly all actives have a fitted effect of over 55% in size
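Readout: luminescence from CellTiter-Glo after 30 min in the dark at RT. Cells: DT40 Tdp1-/- with stable hTDP1, 400/well. Exposure: compounds alone, ≥48 hr, 37 °C.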
Starred values were filed as active, the others as inactive; i = inactive; ? = inconclusive; nt = not tested or not shown; [ ] = dose if it differs, or a comment. Calls follow the shape of the dose curve; as a rule, active = well fitted curve in the direction sought with a large enough effect; inconclusive = small, poorly fitted or top-dose-only effect, or another doubt; inactive = no such curve, though single readings can be large; an effect the other way counts as inactive or inconclusive. Unless noted, % is scaled to controls: 0 for no effect and ±100 for the full control effect; potency is read from the fitted curve at half-maximal effect.

SMILES	HT1080 IDH1KD tx	KB-V1 cytotox	HT1080NT lethal	KB-3-1 tox	DT40 TDP1 CPT	DT40 TDP1 no CPT
CC(=O)N1CCCc2cc(S(=O)(=O)N3CCCC(C(=O)Nc4cccc(F)c4)C3)ccc21 (stereo not given)	-11.5%	i	-1.7%	?	?	?
O=C(NC1CCCCC1)N1Cc2cc(N3CCOCC3)ccc2-n2nncc2C1	0.1%	i	23.9%	i	-16.7%	2.2%
CNC(=O)Oc1cccc2c1OC(C)(C)C2	nt	nt	nt	nt	1.5%	-20.0%
COC(=O)C1=C(c2cc3ccccc3o2)C[C@@H]2CC[C@H]1N2C(=O)NCCO	3.7%	i	-0.8%	i	-11.6%	-26.0%
Cc1cccc(C(O)c2ncc(-c3ccccc3Cl)[nH]2)c1C (stereo not given)	-1.9%	i	-17.5%	i	?	?
Nc1c(C(=O)Nc2ccc(Cl)cc2)sc2nc3c(cc12)N1CCC3CC1	nt	7.31µM*	nt	i	?	16.4µM*
CN(Cc1cccc(-c2cccnc2)c1)C(=O)Oc1ccc([N+](=O)[O-])cc1	?	?	?	i	18.4µM*	?
CCC1Nc2ncnc(N3CCN(c4ccccn4)CC3)c2N(Cc2ccc(Br)cc2)C1=O (stereo not given)	-20.1%	i	-18.7%	?	?	?
COc1ccc(NC(=O)CCc2nc(C3=CCN(Cc4cccc(Cl)c4)CC3)no2)cc1OC	nt	i	nt	i	16.4µM*	11.6µM*
COc1cc([C@@H]2c3cc4c(cc3[C@@H](OC)[C@H]3COC(=O)[C@H]23)OCO4)cc(OC)c1O	?	?	?	?	1.16µM*	1.3µM*
COc1cc2[nH]c(=O)n(-c3cccc(Cl)c3)c(=O)c2cc1OC	4.8%	i	10.5%	i	-5.5%	-7.8%
COc1ccccc1N1CCN(S(=O)(=O)CCNC(=O)CCCc2ccccc2)CC1	-0.6%	?	-9.8%	i	?	20.6µM*
Cc1ccc(NC(=O)CN2C(=O)CN=C(c3ccccc3)c3ccccc32)c(C)c1	nt	i	nt	i	?	?
FC(F)(F)c1cccc(NC2=NCCS2)c1	-9.3%	i	1.3%	i	-20.5%	?
CCOC(=O)c1ccc(N2C(=O)c3n[nH]c(-c4cccs4)c3C2c2ccc(C(C)(C)C)cc2)cc1 (stereo not given)	nt	?	nt	?	16.4µM*	6.51µM*
COc1ccc(OC(=O)N(C)C[C@@H]2OCc3cnnn3CCCC(=O)N([C@H](C)CO)C[C@H]2C)cc1	0.9%	?	3.2%	i	-10.6%	1.2%
O=C(CNC(=O)c1cccs1)NCC(=O)OCC(=O)c1ccc([N+](=O)[O-])cc1	0.9%	?	-14.2%	i	18.4µM*	?
Cc1cc(C)cc(N2C(=O)NC(=O)/C(=C\c3cccn3-c3ccccc3)C2=O)c1	?	18.4µM*	-21.4%	?	?	?
CC(C)[C@H](NC(=O)[C@H](CCC(=O)O)NC(=O)[C@H](Cc1ccccc1)NC(=O)[C@H](C)NC(=O)[C@@H](N)Cc1ccc(O)cc1)C(=O)N[C@H](C(=O)NCC(N)=O)C(C)C	nt	nt	nt	nt	?	-15.6%[4.12 µM]
N[C@H](CP(=O)(O)O)C(=O)O	nt	nt	nt	nt	21.1%	-2.8%
CC(=O)C(Sc1ncnc2c1nnn2-c1ccc(F)cc1)C(=O)N(C)C (stereo not given)	16.0%	i	17.4%	i	20.6µM*	20.6µM*
Oc1ccc(Cl)cc1Cc1cc(Cl)ccc1O	23.1µM*	?	16.4µM*	i	14.6µM*	14.6µM*
COC(=O)C1=C(c2ccc(F)cc2OCc2ccccc2)C[C@@H]2CC[C@H]1N2C	0.0%	?	-0.3%	i	23.1µM*	16.4µM*
O=C(Oc1ccccc1)N1CCC2(CCCN(Cc3ccccc3)C2)CC1	nt	nt	nt	nt	4.1%	?
Cn1c(CCCC(=O)O)nc2cc(N(CCCl)CCCl)ccc21	nt	nt	nt	nt	?	18.8µM*
